# The campaign covered roughly 1,000 compounds. About 200 (20%) were called active. These entries were drawn from the full list. Results with a measured potency or affinity are listed apart. Unmarked numbers belong to inactive results. Cut-off read from the data, not from the text of the source: active = inhibition above about 55%; inactive = the rest.
# Molecular target: Dual specificity protein phosphatase 3 (Homo sapiens) (UniProt P51452)
# Assay: VHR1 phosphatase inhibitors, biochemical (AID 1878)
# Conditions: recombinant VHR phosphatase, fluorogenic substrate; at 13.3 µM; hits give high values
# Sequence of Dual specificity protein phosphatase 3 (Homo sapiens) (P51452 whole entry, looked up): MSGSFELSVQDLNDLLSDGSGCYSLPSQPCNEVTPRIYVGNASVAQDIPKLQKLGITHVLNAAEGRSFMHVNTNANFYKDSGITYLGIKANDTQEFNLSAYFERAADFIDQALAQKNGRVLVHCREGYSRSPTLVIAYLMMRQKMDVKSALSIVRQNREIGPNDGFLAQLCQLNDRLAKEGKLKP
row,Structure (SMILES),inhibition
1,O=C(Cn1nc(-c2ccccc2)ccc1=O)N1CCCCC1,-1.1%
2,COC(=O)c1ccc(NS(=O)(=O)c2ccc3c(c2)n(C)c(=O)n3C)cc1,-7.8%
3,COc1ccc(CN(C)Cc2c(O)ccc3ccccc23)cc1,-9%
4,CC1=C(C(=O)OC(C)C)C(c2ccc3c(c2)OCO3)NC(=O)N1 (stereo not drawn),-7.6%
5,OC(COC(c1ccc(F)cc1)c1ccc(F)cc1)CN1CCCC(C(F)(F)F)C1 (stereo not drawn),-7.4%
6,Nc1[nH]n2c(=O)cc(-c3ccccc3)nc2c1N=Nc1ccc2c(c1)OCO2,98.8% (active)
7,O=C(CSc1ccc([N+](=O)[O-])cn1)Nc1ccc2c(c1)OCO2,-8.7%
8,CC1CCCN(CCCNS(=O)(=O)c2ccc3c(c2)CCN3C(=O)C2CC2)C1 (stereo not drawn),-6.7%
9,CN1C(C)(C)CC(NC(=O)c2ccco2)CC1(C)C,-4.7%
10,COc1ccc(C(=O)N2CCN(CCNC(=O)C(=O)Nc3ccc(Br)cc3)CC2)cc1,1.9%
11,CC1CCCCN1C(=O)CCC(=O)Nc1nnc(C2CCCCC2)s1 (stereo not drawn),-7.6%
12,Cc1ccc(S(=O)(=O)N2CCCCC2)c2nsnc12,-2%
13,COc1ccc(-c2n[nH]c3c2CN(C(=O)c2ccc(OC)c(OC)c2)CC3)cc1,-2.9%
14,COc1ccc2c(C)nc(N/C(N)=N/S(=O)(=O)c3ccc(C)cc3)nc2c1,26.9%
15,Cc1ccc(NC(=O)COC(=O)c2nn(C)cc2Cl)cc1,-0.7%
16,CCCCCC#CCC#CCC#CCC#CCCCC(=O)O,94.6% (active)
17,O=C(Cn1cnc2c(oc3nc4c(cc32)CCCC4)c1=O)Nc1cccc(Cl)c1,37.7%
18,C=CCN1C(=O)C2(OCCO2)c2cc(C)ccc21,-6.3%
19,Cc1nnc(NC(=O)c2cccc(Br)c2)s1,4%
20,CCOC(=O)NN=C1CCC(c2ccccc2)CC1 (stereo not drawn),-4.2%
21,COc1cc2cc(C(=O)Nc3ccc4c(c3)OCCO4)[nH]c2cc1OC,-3.4%

row,Structure (SMILES),inhibition
1,CCCCN1C(=O)/C(=C2\SC(N3CCOCC3)=NC2=O)c2ccccc21,1.9%
2,Cc1ccc(-n2nc3c(=O)n(CCCC(=O)NC4CCC(C)CC4)nc(C)c3c2C)cc1 (stereo not drawn),23.9%
3,O=C(COc1ccc(S(=O)(=O)N2CCOCC2)cc1)N1CCN(c2ccccc2)CC1,7.2%
4,CCCCN(CC)CCNC(=O)C1CCN(S(=O)(=O)c2cccc3nsnc23)CC1,8.4%
5,Cc1cc(N2CCN(c3ncccn3)CC2)nc2c(C)cccc12,3.7%
6,COc1cccc(CC(NC(C)=O)C(=O)NC2CCN(C(=O)c3ccc(Cl)cc3)CC2)c1 (stereo not drawn),0.6%
7,O=C(NCCN1CCCCC1)Nc1ccccc1F,18.4%
8,CCc1nn(CC(=O)NCc2ccccc2Cl)c(=O)c2cccn12,17.5%
9,COc1cc2c(cc1OC)-c1cc(Nc3cccc(F)c3)nc(=O)n1CC2,14.3%
10,O=C1CCCN1CCCNC(=S)Nc1ccc(F)cc1,48.6%
11,COc1ccc(CCN(C)CC(O)COc2ccc(C(C)=O)cc2OC)cc1OC (stereo not drawn),-11.9%
12,CCN(Cc1ccc(NC(C)=O)cc1)CC1CCCN(CCc2cccc(F)c2)C1 (stereo not drawn),6.3%
13,Cn1cc(CN2CCCCC2C(=O)Nc2ccc(-n3cccn3)cc2)cn1 (stereo not drawn),10.3%
14,CCOc1cc(/C=C(\C#N)C(=O)Nc2cccc(C(=O)O)c2)ccc1OCc1ccccc1Cl,94.8% (active)
15,O=C(NCCc1ccc(Cl)cc1)c1ccc2nccnc2c1,6.7%
16,CN(Cc1ccccn1)C(=O)C1CCC(=O)N(CCc2ccc(Cl)cc2)C1 (stereo not drawn),-11.4%
17,CN1CC(=O)N2Cc3[nH]c4ccccc4c3C[C@H]2C1=O,11.2%
18,COC(=O)C1(C)NC(c2ccc(Cl)cc2)C2C(=O)N(c3ccccc3)C(=O)C21 (stereo not drawn),-6.5%
19,O=C(Nc1cccc2ncccc12)c1ccccc1F,-0.8%
20,COc1ccc(OC)c(N/C(N)=N/c2nc(C)cc(C)n2)c1,-19.2%
21,COc1ccccc1-c1nc2c3ccccc3nc(=S)n2[nH]1,7.9%

row,Structure (SMILES),inhibition
1,CC(=O)/C=C\c1cn(-c2ncc(C(F)(F)F)cc2Cl)c2ccccc12,-0.4%
2,O=S1(=O)N(Cc2ccccc2F)CCCN1Cc1c(F)cccc1Cl,44.5%
3,CCOCCn1cnc2sc(C(=O)NCCCN3CCOCC3)c(C)c2c1=O,9.7%
4,N#C/C(=C\c1ccc(-c2ccc(C(=O)O)cc2)o1)C(=O)Nc1ccc(F)cc1,82.2% (active)
5,CC(C)(C)OC(=O)NCC1CCN(S(=O)(=O)Cc2ccccc2)CC1,-7.1%
6,Cc1ccc2[nH]c(CN3CCN(C)C(CCO)C3)c(C)c2c1 (stereo not drawn),-2.5%
7,Cc1c(C)n(C)c2ccc(C(=O)NCCCN3CCCCC3C)cc12 (stereo not drawn),-11%
8,CCc1nn(CC(=O)N2CCN(c3cc(C)ccc3C)CC2)c(=O)c2cc3occc3n12,4.7%
9,COc1ccc2c(c1)cc(C(=O)N[C@@H](Cc1ccccc1)C(=O)N[C@@H](C)C(=O)O)n2C,-10.4%
10,CSc1nsc2nc(=O)c(/C=C3\C(C)=Nc4ccccc43)c(N)n12,7.5%
11,COc1ccc(CN2CCNC(=O)C2CC(=O)NCC2CCOCC2)c(C)c1C (stereo not drawn),15.1%
12,Cc1cccc(NC(=O)Cc2nnc(NC(=O)Nc3ccccc3F)s2)c1,16.3%
13,COc1ccc(/C=N\NC(=O)c2cc(O)c(O)c(O)c2)cc1CN1CCN(c2ccc(F)cc2)CC1,-34.7%
14,CN1C=CC=C/C1=C1/SC(=S)N(Cc2ccccc2)C1=O,-8%
15,COc1ccc(NC(=O)c2cc3ccc4c5ccccc5[nH]c4c3cc2O)cc1,19.8%
16,O=C1CN(c2ccc(F)cc2)C(=S)N1c1ccccc1,4.8%
17,O=C(O)CC1OCC=C2CN3CCC45c6ccccc6NC4C1C2CC35 (stereo not drawn),-2.6%
18,CC(C)c1ccc(NS(=O)(=O)c2cccc3cccnc23)cc1,-1%
19,COc1cc(Cl)ccc1OCc1cc(C(=O)NCC(C)c2ccccc2)no1 (stereo not drawn),11.7%
20,CCOc1cc2[nH]c(=S)n(Cc3ccc(C(=O)NCCCOC)cc3)c(=O)c2cc1OCC,11.5%
21,Cc1ccc(NC(=O)C(=O)NCc2ccc(/C=N/NC(=O)c3c(C)nc4ccccn34)o2)cc1,18.4%

# From PubChem BioAssay AID1878 (Sanford-Burnham Center for Chemical Genomics, 2009)
